These results are taken from PubChem BioAssay (NCI).

Test systems include SR leukemia; RPMI-8226 leukemia; OVCAR-8 ovarian; OVCAR-5 ovarian; OVCAR-4 ovarian; SK-OV-3 ovarian; IGROV1 ovarian; OVCAR-3 ovarian; HS 578T breast; NCI/ADR-RES ovarian; T-47D breast; BT-549 breast; MDA-MB-435 melanoma; SW-620 colon; MCF7 breast; HCT-116 colon; HCC-2998 colon; KM12 colon.
What all share (test): NCI-60 one-dose screen, 48 h (100 = growth as untreated, 0 = no growth, -100 = all killed)
Holding throughout (settings): 10 µM unless noted

This is part of a sample that, as a whole, favours compounds with a hit. Of some 83,000 tested, about 20% had one in any assay.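 Single-dose data. Exposure time 48 hours. Values below 10 considered active.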 A number with no mark means an inactive call. Calls of active or inactive are those of the source.

As for `O=C(CSc1nc2ccccc2c(=O)n1-c1ccccc1)Nc1ccc(-c2nc3ccc([N+](=O)[O-])cc3[nH]2)cc1`, the growth is 20.9% in the test with SR leukemia; 67.2% in the test with RPMI-8226 leukemia; 75.5% in the test on OVCAR-8 ovarian; 86.1% with OVCAR-5 ovarian; 88.6% with OVCAR-4 ovarian; 106% in the test on SK-OV-3 ovarian. Moreover, the growth with IGROV1 ovarian is 57.9%; with OVCAR-3 ovarian it was 63.6%; with HS 578T breast, 77.1%; in the test on NCI/ADR-RES ovarian, 75.3%; with T-47D breast, 89.1%; with BT-549 breast, 80%. Further, the growth with MDA-MB-435 melanoma is 80.1%; in the test with SW-620 colon it was 43.7%; in the test with MCF7 breast, 40.6%; with HCT-116 colon, 67.4%; in the test on HCC-2998 colon, 100%; in the test with KM12 colon, 91.7%.
Consider `COc1c(N2CC3CCCNC3C2)c(F)cc2c(=O)c(C(=O)N/N=C/c3ccc(Br)cc3)cn(C3CC3)c12` (stereo not given), for which the growth in the test on SR leukemia was -28.1% (active); in the test with RPMI-8226 leukemia it was 65.8%; in the test with OVCAR-8 ovarian, 90.3%; in the test on OVCAR-5 ovarian, 92.8%; with OVCAR-4 ovarian it was 90.1%; in the test with SK-OV-3 ovarian, 99.6%. Besides, the growth in the test on IGROV1 ovarian was 75.2%; in the test with OVCAR-3 ovarian, 81.7%; in the test with HS 578T breast, 88.4%; in the test with NCI/ADR-RES ovarian it was 90.1%; in the test on T-47D breast, 84.3%; in the test on BT-549 breast, 114%. Besides, the growth is 84.7% with MDA-MB-435 melanoma; 89.6% in the test on SW-620 colon; 52.4% in the test on MCF7 breast; 50.5% with HCT-116 colon; 92.2% with HCC-2998 colon; 97.3% with KM12 colon.
`NC(=O)c1c(NC(=O)c2ccccc2C(F)(F)F)sc2c1CCC(=O)C2`: the growth was 27.2% with SR leukemia; -1.93% (active) in the test on RPMI-8226 leukemia; 17.3% with OVCAR-8 ovarian; 27% in the test on OVCAR-5 ovarian; 9.19% (active) in the test on OVCAR-4 ovarian; 105% in the test on SK-OV-3 ovarian. Besides, the growth is 31.2% in the test on IGROV1 ovarian; 12.3% in the test on OVCAR-3 ovarian; 32.5% in the test on HS 578T breast; 14.9% in the test on NCI/ADR-RES ovarian; 14.1% with T-47D breast; 14.7% in the test with BT-549 breast. For the same molecule, the growth in the test with MDA-MB-435 melanoma was 14.7%; in the test on SW-620 colon, 19%; in the test on MCF7 breast, 5.93% (active); with HCT-116 colon it was 9.24% (active); with HCC-2998 colon, 33.3%; with KM12 colon it was 9.45% (active).
`COc1ccc2c(c1)c(CC(=O)[Se]CC(=O)O)c(C)n2C(=O)c1ccc(Cl)cc1`: the growth was 101% in the test with SR leukemia; 98.4% in the test on RPMI-8226 leukemia; 101% with OVCAR-8 ovarian; 104% in the test on OVCAR-5 ovarian; 103% in the test with OVCAR-4 ovarian; 116% with SK-OV-3 ovarian. The growth with IGROV1 ovarian is 74.5%; in the test with OVCAR-3 ovarian it was 113%; with HS 578T breast, 85.8%; with NCI/ADR-RES ovarian, 103%; with T-47D breast, 103%; in the test on BT-549 breast, 122%. Moreover, the growth was 51.2% with MDA-MB-435 melanoma; 113% with SW-620 colon; 37.4% with MCF7 breast; 98.1% in the test with HCT-116 colon; 119% in the test with HCC-2998 colon; 101% in the test on KM12 colon.
As to `CCCn1cnc2c(c1=N)C(c1ccc(OC)cc1)c1sc3c(C)cccc3c1O2` (stereo not given), the growth was 27% in the test on SR leukemia; -3.63% (active) in the test with RPMI-8226 leukemia; 23.9% in the test on OVCAR-8 ovarian; 32.4% in the test with OVCAR-5 ovarian; 75.3% in the test with OVCAR-4 ovarian; 49% in the test on SK-OV-3 ovarian. For the same molecule, the growth is 18.4% with IGROV1 ovarian; 7.94% (active) in the test with OVCAR-3 ovarian; 10.5% in the test with HS 578T breast; 7.35% (active) in the test on NCI/ADR-RES ovarian; 40.6% in the test on T-47D breast; 12.2% with BT-549 breast. The growth was -33.4% (active) with MDA-MB-435 melanoma; 25.7% in the test on SW-620 colon; 20.4% in the test on MCF7 breast; 6.27% (active) in the test on HCT-116 colon; 15% in the test on HCC-2998 colon; 11.7% in the test with KM12 colon.
Regarding `COc1ccc2c(c1)c(CC(=O)[Se]CCC#N)c(C)n2C(=O)c1ccc(Cl)cc1`, the growth was 4.36% (active) in the test on SR leukemia; 50.9% in the test with RPMI-8226 leukemia; 6.32% (active) in the test with OVCAR-8 ovarian; 29% in the test on OVCAR-5 ovarian; 31.6% in the test on OVCAR-4 ovarian; 22.3% in the test on SK-OV-3 ovarian. Besides, the growth is -55.6% (active) in the test with IGROV1 ovarian; -30.7% (active) in the test with OVCAR-3 ovarian; -14.2% (active) with HS 578T breast; -1.67% (active) in the test with NCI/ADR-RES ovarian; 66.7% with T-47D breast; -59.8% (active) with BT-549 breast. The growth with MDA-MB-435 melanoma is -13.4% (active); in the test with SW-620 colon, 2.84% (active); with MCF7 breast, 2.34% (active); with HCT-116 colon, -16.9% (active); in the test with HCC-2998 colon, 75.6%; in the test on KM12 colon, 26.5%.
`Nc1cc(-c2c[nH]c3ccc(Br)cc23)nc2cc(-c3c[nH]c4ccc(Br)cc34)nn12`: the growth in the test on SR leukemia is -1.79% (active); in the test with RPMI-8226 leukemia, 15.9%; in the test on OVCAR-8 ovarian, 24.5%; with OVCAR-5 ovarian it was 7.96% (active); in the test on OVCAR-4 ovarian it was 40.8%; in the test on SK-OV-3 ovarian, 116%. Besides, the growth is 22.2% in the test on IGROV1 ovarian; 22.6% with OVCAR-3 ovarian; 54.4% in the test with HS 578T breast; 35.5% in the test on NCI/ADR-RES ovarian; 39.3% in the test with T-47D breast; 76.4% in the test on BT-549 breast. Also, the growth in the test on MDA-MB-435 melanoma was -20.3% (active); in the test on SW-620 colon, 5.89% (active); in the test on MCF7 breast it was 8.21% (active); with HCT-116 colon, -72% (active); with HCC-2998 colon, -3.56% (active); with KM12 colon, -23.2% (active).
For `O=[N+]([O-])c1cc(/C=N/Nc2nc(N/N=C/c3ccc(Cl)c([N+](=O)[O-])c3)nc(N3CCCCC3)n2)ccc1Cl`, the growth with SR leukemia is 63.2%; with RPMI-8226 leukemia, -18.3% (active); in the test on OVCAR-8 ovarian it was 31%; in the test on OVCAR-5 ovarian, 108%; with OVCAR-4 ovarian, 86.9%; in the test with SK-OV-3 ovarian, 98.8%. Further, the growth with IGROV1 ovarian is 52.7%; in the test with OVCAR-3 ovarian, -7.45% (active); in the test with HS 578T breast, 53.8%; in the test with NCI/ADR-RES ovarian, 30.2%; with T-47D breast, 48.2%; with BT-549 breast it was 97.9%. The growth was 92.3% with MDA-MB-435 melanoma; 63.7% in the test with SW-620 colon; 22% in the test on HCT-116 colon; 67.4% in the test on HCC-2998 colon; 5.45% (active) in the test with KM12 colon.
Take `O=S(=O)(NCCCNc1nccc(-n2cnc3ccccc32)n1)c1ccc(C(F)(F)F)cc1`: the growth in the test on SR leukemia was 75.4%; with RPMI-8226 leukemia, 69.7%; in the test on OVCAR-8 ovarian, 82.5%; with OVCAR-5 ovarian, 96.3%; in the test on OVCAR-4 ovarian, 66.7%; with SK-OV-3 ovarian, 92.5%. In addition, the growth is 98.1% in the test with IGROV1 ovarian; 96.8% with OVCAR-3 ovarian; 78.3% in the test with HS 578T breast; 81.1% in the test on NCI/ADR-RES ovarian; 44.7% with T-47D breast; 88.2% in the test on BT-549 breast. Also, the growth in the test on MDA-MB-435 melanoma was 93.4%; in the test on SW-620 colon, 106%; with HCT-116 colon, 75.9%; with HCC-2998 colon, 112%; in the test on KM12 colon it was 79.8%.
